Pf Dd2 growth: inhibitors of Plasmodium falciparum Dd2 growth | AID 1347417 | P. falciparum Dd2 growth, SYBR Green, 72 h | 120,000 tested, 4.3% active | Potency, µM (highest dose often 28.9 µM), for inactives: at the highest dose activity, negative = inhibition, usual class: inhibitors; active means well fitted inhibition curve with a large enough effect;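 further: plate controls were DMSO vehicle for no effect and reference drug for full effect; nearly all actives have a fitted effect of over 65% in size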
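Infected erythrocytes (Dd2, 0.3% parasitemia, 2.5% hematocrit final) are added to compound in RPMI-1640/Albumax II medium, grown 72 h at 37C in low oxygen, then lysed with saponin/Triton-X containing SYBR Green and read by fluorescence.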
Active calls of the source: *; i = inactive; [ ] = remark or other dose. This is one part of a sample in which hits are shown more often than they occur. Potency means the concentration at half of the fitted maximal effect.

SMILES | Pf Dd2 growth
O=C1OCCCN1C1CCN([S+](=O)([O-])c2ccccc2)CC1 | 19.6%
CCC(=O)N1CCCC(c2nc(-c3ccccc3)no2)CCNC(=O)CC1 (stereo unspecified) | 30.8%
CN1C[C@H](NCC2CC2)CCC[C@@H](C(=O)NC2CCOCC2)CC1=O | 3.2%[44.1 µM]
COc1cc(OC)nc(N2C[C@H]3OC(=O)N(Cc4ccccc4OC)[C@H]3C2)n1 | 3.55µM*
O=C(N[C@H]1CCOC[C@H]1C1CCOCC1)c1cc(=O)[nH]c2ccc(F)cc12 | 2.5%
COc1ccc(CN[C@H]2C[C@@H](Cc3cc(CN4CCOCC4)on3)C2(C)C)cc1 | -29.0%[44.1 µM]

Assay outcomes from PubChem BioAssay.
